The record followed here is publication PMC4336329 (PLoS ONE, 2015).

Molecules are shown by their SMILES. The campaign covered roughly 310,000 compounds. About 14,000 (4.5%) showed an effect of 50% or more. Effects have a minus sign here. Only a selection was taken, and strong results are over-represented in it overall.
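Further: peak tail current of the secondary pulse compared with the same well before compound.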

For the assay, the target named is human ether-à-go-go-related gene (hERG) potassium channel (human, UniProt Q12809). Nature of the assay: primary screen, population patch clamp on CHO cells stably expressing hERG; higher = less effect of the substance.
Chain of human ether-à-go-go-related gene (hERG) potassium channel (Q12809 whole entry, looked up): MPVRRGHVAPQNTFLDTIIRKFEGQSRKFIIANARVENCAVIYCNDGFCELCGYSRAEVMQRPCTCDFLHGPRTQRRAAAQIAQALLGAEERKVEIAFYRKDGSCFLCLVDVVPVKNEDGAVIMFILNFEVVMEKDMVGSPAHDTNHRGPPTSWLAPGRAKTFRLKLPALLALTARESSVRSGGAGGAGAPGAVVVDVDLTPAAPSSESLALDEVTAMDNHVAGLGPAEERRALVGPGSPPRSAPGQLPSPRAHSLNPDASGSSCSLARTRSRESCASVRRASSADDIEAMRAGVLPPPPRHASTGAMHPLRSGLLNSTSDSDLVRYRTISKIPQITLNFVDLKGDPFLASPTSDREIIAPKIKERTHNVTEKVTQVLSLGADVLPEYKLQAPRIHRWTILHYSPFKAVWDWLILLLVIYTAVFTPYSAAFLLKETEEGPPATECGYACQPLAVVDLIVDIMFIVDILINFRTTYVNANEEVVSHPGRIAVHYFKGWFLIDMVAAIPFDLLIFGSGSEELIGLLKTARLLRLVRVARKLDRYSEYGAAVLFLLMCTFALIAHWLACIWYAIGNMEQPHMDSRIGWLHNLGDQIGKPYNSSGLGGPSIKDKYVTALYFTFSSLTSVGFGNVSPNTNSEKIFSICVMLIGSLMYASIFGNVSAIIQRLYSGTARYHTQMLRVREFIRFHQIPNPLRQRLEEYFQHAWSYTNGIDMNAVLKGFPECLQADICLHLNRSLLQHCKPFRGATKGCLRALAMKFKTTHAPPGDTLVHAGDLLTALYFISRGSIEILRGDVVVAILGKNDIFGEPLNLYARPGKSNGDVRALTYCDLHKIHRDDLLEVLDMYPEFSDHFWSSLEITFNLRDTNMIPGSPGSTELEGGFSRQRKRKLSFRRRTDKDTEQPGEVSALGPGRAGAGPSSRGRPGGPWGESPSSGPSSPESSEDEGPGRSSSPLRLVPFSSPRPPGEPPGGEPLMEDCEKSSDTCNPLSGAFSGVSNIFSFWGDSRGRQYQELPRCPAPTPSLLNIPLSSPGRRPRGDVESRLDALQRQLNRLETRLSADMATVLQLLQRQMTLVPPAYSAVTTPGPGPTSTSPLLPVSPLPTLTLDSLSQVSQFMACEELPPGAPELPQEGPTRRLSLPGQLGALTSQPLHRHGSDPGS
For `COC(=O)c1ccccc1NC(=O)CN1CCC(n2nnc3cc(C(F)(F)F)ccc32)CC1`, the “hERG current change (%, negative = inhibition) at 10uM” value is given as -6.14%.

Consider `CC(=O)c1sc(NC(=O)c2oc3ccc(F)cc3c2C)nc1C`, for which the “hERG current change (%, negative = inhibition) at 10uM” value was found to be 0.318%.

As to `O=C(CN1CCc2ccccc2C1)Nc1ccccc1N1CCCCCC1.O=C(O)C(=O)O`, the “hERG current change (%, negative = inhibition) at 10uM” value was -5.79%.

With `CCc1ccc(CN2CCCC(CNS(=O)(=O)c3ccc(OC)cc3)C2)cc1` (stereo not shown), the “hERG current change (%, negative = inhibition) at 10uM” value is listed as -69.8%.

Regarding `COc1ccccc1CNC(=O)C(C)n1nc(C)c2c(C)n(-c3ccccc3)nc2c1=O` (stereo not shown), the “hERG current change (%, negative = inhibition) at 10uM” value is reported as -0.0415%.

Turning to `O=C(c1ccc(CS(=O)(=O)c2ccc(Br)cc2)o1)N1CCN(c2ccc(F)cc2)CC1`, the “hERG current change (%, negative = inhibition) at 10uM” value came out at 6.91%.

As to `CS(=O)(=O)O.OC(c1cc(C(F)(F)F)nc2c(Cl)cc(Cl)cc12)C1CCCCN1` (stereo not shown), the “hERG current change (%, negative = inhibition) at 10uM” value is given as -23.8%.

Take `Br.O=C(CN1CCCCC1CO)c1ccc(OC(F)F)cc1` (stereo not shown): the “hERG current change (%, negative = inhibition) at 10uM” value is -68.2%.

In the case of `COc1ccc(CN(Cc2cc3ccc(C)cc3[nH]c2=O)Cc2nnnn2C2CCCC2)cc1`, the “hERG current change (%, negative = inhibition) at 10uM” value is listed as -21.4%.

Turning to `CC(=O)NCCC(=O)Nc1cc(S(=O)(=O)N2CCCCC2)ccc1N1CCN(C)CC1`, the “hERG current change (%, negative = inhibition) at 10uM” value amounted to -9.13%.

In the case of `CCCCCSc1cc(OC)c(CCNC)cc1OC.O=C(O)/C=C\C(=O)O`, the “hERG current change (%, negative = inhibition) at 10uM” value is -48.2%.

As for `O=C(CNS(=O)(=O)c1ccccc1)NCC(=O)OCc1ccc(Cl)cc1`, the “hERG current change (%, negative = inhibition) at 10uM” value is given as 13.7%.

`O=C(OCC(=O)N1CCN(C(=O)c2ccco2)CC1)c1ccccc1`: the “hERG current change (%, negative = inhibition) at 10uM” value is 10.4%.

In the case of `Cc1ccc(-c2n[nH]c(=S)n2/N=C/c2ccc(C(=O)O)cc2)cc1`, the “hERG current change (%, negative = inhibition) at 10uM” value is given as 3.02%.

As to `O=C(Cn1ccccc1=O)Nc1ccc(Cl)c(S(=O)(=O)N2CCCCC2)c1`, the “hERG current change (%, negative = inhibition) at 10uM” value is listed as -79.4%.

Consider `O=C(CC1SC(=O)N(Cc2ccccc2)C1=O)Nc1nccs1` (stereo not shown), for which the “hERG current change (%, negative = inhibition) at 10uM” value is 3.22%.

In the case of `Cc1ccc(S(=O)(=O)NCC(=O)NCC(=O)OC(C(=O)NC(N)=O)C(C)C)cc1C` (stereo not shown), the “hERG current change (%, negative = inhibition) at 10uM” value is listed as 8.86%.

Turning to `CC(C)c1ccc(S(=O)(=O)N2CCN(C(=O)c3ccc(N4CCCC4)c([N+](=O)[O-])c3)CC2)cc1`, the “hERG current change (%, negative = inhibition) at 10uM” value is listed as -55.1%.

As for `CCN(CC)c1nc2c(c(=O)[nH]c(=O)n2C)n1CCCc1ccccc1`, the “hERG current change (%, negative = inhibition) at 10uM” value is -45.3%.

On to `CCCCN(CC)CCNC(=O)c1cc2cc3ccc(Cl)cc3nc2o1`, for which the “hERG current change (%, negative = inhibition) at 10uM” value was -72.5%.

As for `CC(C)CN(CCNC(=O)CC1Oc2ccccc2NC1=O)CC(C)C` (stereo not shown), the “hERG current change (%, negative = inhibition) at 10uM” value is listed as -27.7%.

On to `COc1ccc(CC2(CO)CCN(Cc3ccc4nsnc4c3)CC2)cc1`, for which the “hERG current change (%, negative = inhibition) at 10uM” value was -58.9%.

Regarding `C/C(=N/Nc1nc(-c2ccccc2)cc(-c2ccc(F)cc2)n1)c1cccc(N)c1`, the “hERG current change (%, negative = inhibition) at 10uM” value was 3.2%.

`CC1CCN(c2nc(-c3cccnc3)nc3scc(-c4ccccc4)c23)CC1`: the “hERG current change (%, negative = inhibition) at 10uM” value was 15.4%.

Regarding `Cc1ccc(S(=O)(=O)NCC(C)n2nc(C)nc2C)cc1` (stereo not shown), the “hERG current change (%, negative = inhibition) at 10uM” value was -0.542%.

Regarding `O=C(Cn1nnc(-c2ccccc2NC(=O)c2ccccc2F)n1)NCc1ccco1`, the “hERG current change (%, negative = inhibition) at 10uM” value is given as 10.1%.

Regarding `Cc1cccc(-n2cc(CN(C)Cc3nccn3C)c(-c3cccc(F)c3)n2)c1`, the “hERG current change (%, negative = inhibition) at 10uM” value is -6.01%.

For `CCCCCC(=O)Nc1ccc2oc(-c3cccnc3)nc2c1`, the “hERG current change (%, negative = inhibition) at 10uM” value is given as -6.74%.
